This passage reports sensor-assay potency score (higher = more potent) results from the OligoGym collection.
Also: reference of the scale not given here.

The target of one experiment is RGS9. In words: pooled miR-30 sensor sort-seq; sequence = guide strand. The following applies: shRNA.
With TTCCTTTTCATATTCTTCCAAA, the sensor-assay potency score (higher = more potent) is -0.756.
On the same count and under the same terms, in the case of TTGCCATCTATGTTGATCCAGC it was -0.689.
Same read-out and setting: in the case of TTTTTGACAGCAACGACTGTTT it was -0.217; in that of TGACTTTGGACTGATCTCCATA, -0.742.
Same read-out and setting: with TTGAGAATGAGATTCTTGGGGT the figure was 0.816.
Regarding TTGCAGAACATCACTTCCTGTC, the sensor-assay potency score (higher = more potent) was found to be 0.603.
As for TTCTTTTTGATATTTCGCTTGG, the sensor-assay potency score (higher = more potent) was -0.579.
Turning to TATCTGTCTGCTTTGTTCCTCT, the sensor-assay potency score (higher = more potent) was -0.0404.
On the same count and under the same terms, in the case of TTTACCTTGACTTCATTCGGAT it was 0.0975.

The next experiment addresses RHBDL3. The experiment is described as above. As to conditions: shRNA.
Turning to AAACTGATCAAACAGGACTTTC, the sensor-assay potency score (higher = more potent) is -1.76.
The same measure, in the same setting: with ATCCGCAGCAGCTTGAACTGGC the figure was -0.0826; with TTGCCTGTGCTAATGTAGCCTG, -0.542; with AAATCCACCACAGTGACTGGTC, 0.238.
In turn, TGATCAAACAGGACTTTCCAGT gave a sensor-assay potency score (higher = more potent) of -0.423.
Still for that read-out and setting: in the case of TTAGGCTGACAAAATCCTGGTA it was 0.00913; in that of TAGCTGTCATAGTACCACTTGC, -0.706; in that of TAGGCTGACAAAATCCTGGTAG, 0.858.
Still for that read-out and setting: with TAATGTAGCCTGTGTTCCCAGG the figure was -0.768; with TTGAACTGGCACTTCATGCCTG, 0.341.
Same read-out and setting: in the case of TGTCATAGTACCACTTGCGGTC it was -0.531; in that of TGAACTGGCACTTCATGCCTGA, 0.0699.

A further experiment concerns the target RHOF. The experiment is described as above. As to conditions: shRNA.
In turn, TTCCTCAGGTCTGTCTTGCAGC gave a sensor-assay potency score (higher = more potent) of -0.598.
Take ATGAGCAGCGAGGTCTTGCCGC: the sensor-assay potency score (higher = more potent) was -1.07.
On the same count and under the same terms, in the case of TAGCAGATGAGCACGAGGTGGG it was 0.0207; in that of TTGCTGCCAACGGTCACGCTGG, -0.873; in that of TAGGTGATGGGCTCCAGCTGGG, -0.461.
Turning to TCCAGGTAGAGAGCAGCTCGGA, the sensor-assay potency score (higher = more potent) is -1.54.
Take TTGATGAGGACGTTGTCGTAGC: the sensor-assay potency score (higher = more potent) is 0.173.
The sequence TAGAGAGCAGCTCGGATCTGTT displayed a sensor-assay potency score (higher = more potent) of -0.736.
The sequence TTCAGCTCCTTCCTGCCCGGAC showed a sensor-assay potency score (higher = more potent) of -0.816.
TACTTCTCGAACACCGATGGGG had a sensor-assay potency score (higher = more potent) of 0.0393.
Sequence AAACTTGGCGGAACATTCCAGG yielded a sensor-assay potency score (higher = more potent) of -0.805.
Same read-out and setting: with TAGTCTTCTTGCCCGGCCGTGT the figure was -1.09.

The target in another experiment is RHOH. Described as above. The following applies: shRNA.
Sequence TAGGCCTCCGGGAAGGTCTCGG returned a sensor-assay potency score (higher = more potent) of -0.658.
TTGACGGCAGTTCGGACGGCGC came in with a sensor-assay potency score (higher = more potent) of -1.65.
Same read-out and setting: in the case of TGTGTTCTCGTACACTGTGGGC it was -1.21; in that of AAACACCTGCTGTACTCCCCGA, -0.993.
TTCTCGTACACTGTGGGCTTGT registered a sensor-assay potency score (higher = more potent) of -0.506.
On the same count and under the same terms, in the case of TTCAGGAATGAGTTATGGTTGG it was -0.949.
Same read-out and setting: in the case of TAATTTCACCAATCCACTTGTT it was 0.134.
